Among all 2,400 compounds or so, about 750 (31%) were called active. The list shows a part of the results. Unmarked numbers belong to inactive results.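 How the source made its calls: active means median signal gain over dofetilide-blocked control wells reaching their mean plus 3 SD, so readout 1 at least 0; inactive means the rest.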
What follows are compounds tested against Voltage-gated inwardly rectifying potassium channel KCNH2 (Homo sapiens) (UniProt Q12809) (assay: modulators restoring hERG flux under dofetilide – cell-based, thallium flux, duplicate retest, dofetilide IC70, confirmation (AID 1835)). Conditions: hERG cell line, FluxOR thallium flux, dofetilide-blocked; at 10 µM; hits give high values.
Sequence of Voltage-gated inwardly rectifying potassium channel KCNH2 (Homo sapiens) (Q12809 whole entry, looked up): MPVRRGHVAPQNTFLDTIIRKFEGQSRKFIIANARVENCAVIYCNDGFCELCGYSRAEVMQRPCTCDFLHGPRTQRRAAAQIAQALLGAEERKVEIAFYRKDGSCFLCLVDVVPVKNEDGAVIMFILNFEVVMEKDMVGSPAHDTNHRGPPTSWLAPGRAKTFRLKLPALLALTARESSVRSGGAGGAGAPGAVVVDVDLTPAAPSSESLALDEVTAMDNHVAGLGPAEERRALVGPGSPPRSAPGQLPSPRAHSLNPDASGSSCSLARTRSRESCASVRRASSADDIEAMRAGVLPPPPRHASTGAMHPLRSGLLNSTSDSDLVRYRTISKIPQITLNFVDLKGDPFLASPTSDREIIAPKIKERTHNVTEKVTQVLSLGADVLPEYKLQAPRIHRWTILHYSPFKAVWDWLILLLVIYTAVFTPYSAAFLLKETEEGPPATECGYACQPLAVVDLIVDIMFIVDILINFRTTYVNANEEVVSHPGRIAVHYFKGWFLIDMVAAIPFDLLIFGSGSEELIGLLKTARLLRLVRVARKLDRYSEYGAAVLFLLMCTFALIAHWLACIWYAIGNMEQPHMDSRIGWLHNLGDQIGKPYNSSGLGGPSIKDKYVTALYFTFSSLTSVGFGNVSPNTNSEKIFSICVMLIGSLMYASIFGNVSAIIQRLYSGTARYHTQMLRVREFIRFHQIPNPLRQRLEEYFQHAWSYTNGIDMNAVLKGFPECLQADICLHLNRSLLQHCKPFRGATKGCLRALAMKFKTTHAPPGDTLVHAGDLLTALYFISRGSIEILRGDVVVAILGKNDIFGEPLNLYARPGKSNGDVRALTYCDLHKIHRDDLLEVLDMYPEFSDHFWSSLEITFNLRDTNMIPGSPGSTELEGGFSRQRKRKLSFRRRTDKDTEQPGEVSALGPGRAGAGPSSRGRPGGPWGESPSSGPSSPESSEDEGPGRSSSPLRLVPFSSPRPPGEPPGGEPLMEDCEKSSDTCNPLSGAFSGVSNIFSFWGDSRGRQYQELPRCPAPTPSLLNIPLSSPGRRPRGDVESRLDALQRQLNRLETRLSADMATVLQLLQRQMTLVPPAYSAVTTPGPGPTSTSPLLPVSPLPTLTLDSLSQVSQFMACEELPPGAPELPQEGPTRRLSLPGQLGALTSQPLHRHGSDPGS

SMILES | activity increase over dofetilide control | activity increase over dofetilide control, less the hit threshold
CN1CCCCC1c1ccc(-c2cccnc2)nc1 (configuration not stated) | – | -15%
CC1N=C(c2ccccc2Cl)c2cc(Br)ccc2NC1=O (configuration not stated) | -24% | –
Cc1ccc(/C=C2\C(=O)NC(=S)N(c3ccc(F)cc3)C2=O)s1 | 5% (active) | –
O=c1[nH]c(O)c(/C=C2/C=CC(c3cc(Cl)ccc3Cl)=N2)c(=O)[nH]1 | 30% (active) | –
CC(C)(C)c1ccc(OC(=O)N2CCCCC2)cc1 | – | -16%
CN(C)C(=O)O/N=C(\N)COc1ccc(C(C)(C)C)cc1 | – | -17%
O=C(O)CCC(=O)NCCC1=c2ccccc2=N/C1=C\c1c(O)n(Cc2ccc(F)cc2)c(=S)[nH]c1=O | 11% (active) | –
Cc1ccccc1N1C(=O)/C(=C/c2ccco2)C(=O)NC1=S | 14% (active) | –
O=C(Cn1ncc2c3ccccc3n(Cc3ccccc3F)c2c1=O)N1CCC2(CC1)OCCO2 | 2% (active) | –
COc1ccc(CN2CCCC(C(=O)c3sccc3C)C2)cc1O (configuration not stated) | – | -21%
Cc1ccc(-n2c(O)c(/C=N/Nc3ccccc3)c(=O)[nH]c2=O)cc1C | -5% | –
COc1ccc(OC)c(N2C(=O)/C(=C/c3ccco3)C(=O)NC2=S)c1 | 0% | –
N#CCCn1cc(C(=O)Nc2ccccc2Cl)c(-c2ccc(F)cc2)n1 | – | -14%
COc1ccccc1N1CCN(Cc2ccc(F)cc2)CC1 | -10% | –
CC(=NCc1ccco1)c1c(O)n(-c2ccc(C)cc2)c(=O)[nH]c1=O | -19% | –
O=C1NC(=S)N(c2ccc(F)cc2)C(=O)/C1=C/c1ccco1 | 4% (active) | –

SMILES | activity increase over dofetilide control | activity increase over dofetilide control, less the hit threshold
CCn1nc(/C=C/c2ccccc2)nc2c(=O)n(C)c(=O)nc1-2 | – | -22%
CCCCN1C(=O)/C(=C/c2ccc(N3CCCCCC3)cc2)C(=O)NC1=S | -4% | –
Oc1cccc2cccnc12 | – | -5%
O=C1CC(=O)N(c2cccc(C(F)(F)F)c2)C(=O)N1 | – | -15%
O=S(=O)(c1ccccc1)N1CCCCC1c1cccnc1 (configuration not stated) | – | -17%
NS(=O)(=O)c1ccc(-c2ccc(C=C3C(=O)NC(=O)NC3=O)o2)cc1 | -2% | –
O=C1NC(=O)N(Cc2ccccc2Cl)C(=O)/C1=C/N1CCOCC1 | -7% | –
C1CCC2S[C@H]3CCCCC3NC2C1 (some centres not stated) | – | -17%
CN1C(=O)/C(=C/c2ccc(Cl)s2)C(=O)NC1=S | 12% (active) | –
O=c1c2ccccc2[nH]c(=S)n1-c1ccc2c(c1)OCCO2 | – | -26%
Cc1nc2ccccc2c(=O)n1-c1cc([N+](=O)[O-])cc([N+](=O)[O-])c1 | -26% | –
O=c1c2cc(Br)ccc2[nH]c(=S)n1-c1ccccc1 | – | 2% (active)
CC/C(=C\C=C\[C@@H]1C=C[C@@H]2CCC[C@H]2[C@@H]1C(=O)c1ccc[nH]1)[C@@H]1O[C@@H]([C@@H](C)C(=O)O)CC[C@@H]1C | – | 128% (active)
CN1C(=O)C(Cc2ccc3c(c2)OCO3)C(=O)N(C)C1=O | -15% | –
CCCc1[nH]nc2c1C1(C(=O)N(Cc3ccccc3)c3ccccc31)C(C(=O)OC)=C(N)O2 (configuration not stated) | – | -35%
CN1CCN(CC#CCOc2ccc(Cl)cc2)CC1 | – | -9%

Source: PubChem BioAssay AID1835 (Johns Hopkins Ion Channel Center, 2009)
